Laboratory results as given in PubChem BioAssay (EPA / NIEHS).
Active and inactive are the calls of the source. The calls were made as follows: active = hit-call score of the fitted dose curve at least 0.9, where 1 is the maximum; inactive = score below 0.9.

What was measured:
[1] = BSK_BT_Bcell_Proliferation: Viability Assessment in the BioMAP Diversity Plus: BT Assay for B cell Proliferation (AID 2284227); conditions: primary human B cells with PBMC
Summary of the method: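 Read-out is absorbance at 560 nm from sulforhodamine B staining of total protein, reflecting relative cell numbers in a human B cell and PBMC co-culture after 72 h of chemical exposure. Values were referenced to DMSO.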

[2] = read-out: Interleukin 6 (IL6), IL6 (gene 3569); test: BSK_BT_xIL6: BioMAP Diversity Plus: BT Assay for Interleukin 6 (IL6) Biomarker Activity (AID 2284228); conditions: primary human B cells with PBMC
Summary of the method: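 Readout: secreted IL-6 via Luminex xMAP multiplex, 24 h post-dosing. System: primary human B cells co-cultured with PBMC. Signal change scored relative to DMSO vehicle, positive fitting direction.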

[3] = read-out: Interleukin 17A (IL17A), IL17A (gene 3605); test: BSK_BT_xIL17A: BioMAP Diversity Plus: BT Assay for Interleukin 17A (IL17A) Biomarker Activity (AID 2284229); conditions: primary human B cells with PBMC
Summary of the method: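 Luminex xMAP readout of secreted IL-17A; human B cell + PBMC co-culture; 24 h post-dose; positive-direction fit vs DMSO negative control.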

[4] = read-out: Vascular cell adhesion molecule 1 (VCAM1), VCAM1 (gene 7412); test: BSK_MyoF_VCAM1: BioMAP Diversity Plus: MyoF Assay for Vascular cell adhesion molecule 1 (VCAM1) Biomarker Activity (AID 2284231); conditions: primary human lung fibroblasts
Summary of the method: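 MyoF system, lung fibroblasts; 24 h post-dose; VCAM-1 by ELISA; gain-of-signal fit vs DMSO baseline.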

[5] = CCTE_Mundy_HCI_Cortical_NOG_BPCount: CCTE's Neurite Outgrowth Assay in rat cortical cells for Branch Point Count, Mundy Lab (AID 2284237)
Summary of the method: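 Measured 50.33 h after dosing, this morphology endpoint uses rat primary cortical cultures labelled for betaIII-tubulin. Branch points are quantified by high-content imaging, with DMSO as negative control and baseline.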

[6] = read-out: Collagen I, COL1A1 (gene 1277); test: BSK_MyoF_CollagenI: BioMAP Diversity Plus: MyoF Assay for Collagen I Biomarker Activity (AID 2284238); conditions: primary human lung fibroblasts
Summary of the method: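 ELISA readout of Collagen I after 24 h chemical treatment of primary human lung fibroblast cultures; gain of signal scored relative to DMSO vehicle baseline.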

[7] = read-out: Collagen III, COL3A1 (gene 1281); test: BSK_MyoF_CollagenIII: BioMAP Diversity Plus: MyoF Assay for Collagen III Biomarker Activity (AID 2284239); conditions: primary human lung fibroblasts
Summary of the method: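 Lung fibroblast culture; 24 h compound exposure; collagen III by ELISA; gain-of-signal fit vs DMSO baseline.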

[8] = CCTE_Mundy_HCI_hNP1_Casp3_7: CCTE's Caspase-Glo 3/7 Assay in human neuroprogenitor cells for Apoptosis, Mundy Lab (AID 2284240)
Summary of the method: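 Neuroepithelial-lineage stem cells from WA09 embryonic cells were treated with chemicals after 40–44 h of culture. Twenty-four hours later, caspase-3/7 activation was detected luminescently after a 30 min room-temperature reagent step, with DMSO as baseline.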

[9] = read-out: Interleukin 17F (IL17F), IL17F (gene 112744); test: BSK_BT_xIL17F: BioMAP Diversity Plus: BT Assay for Interleukin 17F (IL17F) Biomarker Activity (AID 2284243); conditions: primary human B cells with PBMC
Summary of the method: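 Secreted IL-17F, read on LumineX xMAP beads, was taken as the endpoint. Cultures combined human B cells and peripheral blood mononuclear cells, sampled 24 hours after dosing, with DMSO serving as negative control.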

[10] = read-out: Actin alpha 1 (ACTA1), ACTA1 (gene 58); test: BSK_MyoF_ACTA1: BioMAP Diversity Plus: MyoF Assay for Actin alpha 1 (ACTA1) Biomarker Activity (AID 2284244); conditions: primary human lung fibroblasts
Summary of the method: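 Measured by ELISA: alpha-smooth muscle actin in human primary lung fibroblasts 24 h after dosing, with DMSO as baseline and upward signal change as the fitted direction.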

[11] = read-out: Interleukin 2 (IL2), IL2 (gene 3558); test: BSK_BT_xIL2: BioMAP Diversity Plus: BT Assay for Interleukin 2 (IL2) Biomarker Activity (AID 2284245); conditions: primary human B cells with PBMC
Summary of the method: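 Secreted interleukin-2 from human B cell/PBMC co-cultures, measured 24 h post-dosing by Luminex multiplex immunoassay. Upward-direction curve fitting against DMSO baseline.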

[12] = read-out: Basic fibroblast growth factor (bFGF), FGF2 (gene 2247); test: BSK_MyoF_bFGF: BioMAP Diversity Plus: MyoF Assay for Basic fibroblast growth factor (bFGF) Biomarker Activity (AID 2284246); conditions: primary human lung fibroblasts
Summary of the method: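 In this multiplexed cell system, lung fibroblasts (human primary) receive test chemical for 24 h before ELISA detection of bFGF; DMSO defines baseline and the analysis direction is positive.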

[13] = read-out: Collagen IV, COL4A1 (gene 1282); test: BSK_MyoF_CollagenIV: BioMAP Diversity Plus: MyoF Assay for Collagen IV Biomarker Activity (AID 2284247); conditions: primary human lung fibroblasts
Summary of the method: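 Activity is scored as a signal increase over DMSO in an ELISA for Collagen IV, measured on human lung fibroblasts at 24 h after chemical treatment. Cytotoxicity is checked in parallel cultures by sulforhodamine B total-protein staining.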

[14] = read-out: Plasminogen activator inhibitor-1 (PAI1), SERPINE1 (gene 5054); test: BSK_MyoF_PAI1: BioMAP Diversity Plus: MyoF Assay for Plasminogen activator inhibitor-1 (PAI1) Biomarker Activity (AID 2284256); conditions: primary human lung fibroblasts
Summary of the method: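 MyoF lung fibroblasts, human primary; compound 24 h; PAI-1 ELISA; positive-direction fit vs DMSO baseline; parallel SRB total-protein staining for cytotoxicity.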

[15] = read-out: Interleukin-8 (IL8), CXCL8 (gene 3576); test: BSK_MyoF_IL8: BioMAP Diversity Plus: MyoF Assay for Interleukin-8 (IL8) Biomarker Activity (AID 2284261); conditions: primary human lung fibroblasts
Summary of the method: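 Lung fibroblasts (human primary) → chemical exposure → 24 h → IL-8 measured by ELISA. Signal increase scored versus DMSO control.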

Decorin, DCN (gene 1634) = test: BSK_MyoF_Decorin: BioMAP Diversity Plus: MyoF Assay for Decorin Biomarker Activity (AID 2284265); conditions: primary human lung fibroblasts
Summary of the method: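 ELISA readout of decorin, 24 h post-dosing; primary human lung fibroblast (MyoF) culture; gain-of-signal fit vs DMSO baseline.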

Measured: AC50

N#Cc1ccc(CC(=NNC(=O)Nc2ccc(OC(F)(F)F)cc2)c2cccc(C(F)(F)F)c2)cc1
inactive: all assays above

O=C(O)c1cn(-c2ccc(F)cc2)c2cc(N3CCNCC3)c(F)cc2c1=O
not listed: [5] | [8]
inactive: all other assays above

c1ccc2sc(SN(C3CCCCC3)C3CCCCC3)nc2c1
active: [10] 5.57 µM
not listed: [5] | [8]
inactive: all other assays above

CC(C)Oc1ccccc1O
not listed: [5] | [8]
inactive: all other assays above

O=C=NC1CCC(CC2CCC(N=C=O)CC2)CC1 (configuration not stated)
active: [1] 31.2 µM
not listed: [5] | [8]
inactive: all other assays above

CCCCC(CC)COCCC#N (configuration not stated)
not listed: [5] | [8]
inactive: all other assays above

O=C1OC2(c3cc(Br)c(O)c(Br)c3Oc3c2cc(Br)c(O)c3Br)c2c(Cl)c(Cl)c(Cl)c(Cl)c21
inactive: [1] | [9] | [11]
active: [2] 8.52 µM | [3] 9.94 µM | [4] 5.03 µM | [6] 3.89 µM | [7] 4.52 µM | [10] 5.23 µM | [12] 11.9 µM | [13] 2.72 µM | [14] 4.56 µM | [15] 20 µM | Decorin, DCN (gene 1634) 13.2 µM

CC(C)(COC(=O)c1ccccc1)COC(=O)c1ccccc1
not listed: [5] | [8]
inactive: all other assays above

CCCCC(CC)COC(=O)/C=C\C(=O)OCC(CC)CCCC (configuration not stated)
active: [1] 20 µM | [2] 11.2 µM | [11] 20 µM
not listed: [5] | [8]
inactive: all other assays above

CCCCCCCCC=O
not listed: [5] | [8]
inactive: all other assays above
